Screens: PubChem, National Center for Advancing Translational Sciences (NCATS)
AmpC no deterg: blocks E. coli AmpC beta-lactamase in detergent-free assay. P00811. Potency, µM (highest dose often 57.1 µM), inactives show at the highest dose activity change, negative = inhibition, usual class: inhibitors. AmpC nitrocefin hydrolysis, absorbance 480 nm, 0.0001% Triton. hit rate 0.52% among 330,000;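 further: potency means the concentration at half of the fitted maximal effect; plate controls were no compound for no effect and no enzyme for full effect; nearly all actives have a fitted effect of over 20% in size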
Target sequence (P00811 whole entry, looked up): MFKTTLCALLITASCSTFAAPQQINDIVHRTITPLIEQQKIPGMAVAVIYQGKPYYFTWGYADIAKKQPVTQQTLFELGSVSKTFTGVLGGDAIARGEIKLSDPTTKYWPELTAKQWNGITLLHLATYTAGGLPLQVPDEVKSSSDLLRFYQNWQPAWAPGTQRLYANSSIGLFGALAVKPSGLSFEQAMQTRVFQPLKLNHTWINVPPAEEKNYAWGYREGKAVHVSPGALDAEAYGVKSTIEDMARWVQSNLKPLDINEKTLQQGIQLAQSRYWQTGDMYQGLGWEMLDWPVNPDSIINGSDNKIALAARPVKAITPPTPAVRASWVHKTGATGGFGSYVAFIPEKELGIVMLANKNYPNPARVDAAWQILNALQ
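AmpC (5.3 nM in the dispensed reagent) in 20 mM phosphate pH 7.0 with 0.01% (detergent screen) or 0.0001% Triton X-100 was preincubated with compounds for 15 min at room temperature. Nitrocefin was then added from an 800 uM solution, and hydrolysis was followed at 480 nm.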
AMA1-RON2 inh: disrupts binding of P. falciparum AMA1 to RON2; AlphaScreen AMA1-biotinylated RON2 peptide binding; Potency, µM (top dose mostly 58.2 µM), without a hit: top-dose activity change, negative = inhibition, most hits filed as inhibitors; hit rate 0.2% among 360,000; AID 720542;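 further: potency means the concentration at half of the fitted maximal effect; 0% = vehicle wells and -100% = peptide control; nearly all actives have a fitted effect of over 45% in size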
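AMA1 (3D7) with his tag at 25 nM final met compounds first, then biotinylated RON2 peptide at 25 nM; detection used donor plus acceptor beads, 10 µg/mL apiece, read by AlphaScreen after 30 min at room temperature.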
Shiga inhibitor: blocks Shiga toxin action in Vero cells. Vero cells, Shiga toxin protein synthesis inhibition reporter. inhibition, % at 38.7 µM. AID 2315. hit rate 9.2% among 290,000; in the data active means inhibition mostly above about 28%, no sharp cut-off; inactive means mostly below about 43%; further: 0% is about no effect
AmpC detergent: inhibitors of E. coli AmpC beta-lactamase with detergent; Potency, µM (doses to about 114 µM), for inactives: top-dose activity change, negative = inhibition, usual class: inhibitors; AmpC hydrolysis of nitrocefin, absorbance 480 nm, 0.01% Triton; AID 485294; P00811; hit rate 0.041% among 370,000;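 further: potency means the concentration at half of the fitted maximal effect; 0% = no-compound wells and -100% = no-enzyme wells; nearly all actives have a fitted effect of over 25% in size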
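AmpC (5.3 nM in the dispensed reagent) in 20 mM phosphate pH 7.0 with 0.01% (detergent screen) or 0.0001% Triton X-100 was preincubated with compounds for 15 min at room temperature. Nitrocefin was then added from an 800 uM solution, and hydrolysis was followed at 480 nm.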
CHX counter: affects cycloheximide protein synthesis inhibition readout, counter-screen; hit rate 12% among 300,000; max response, %; cell reporter, cycloheximide protein synthesis inhibition counterscreen; in the data active means max response mostly above about 13%, no sharp cut-off; inactive means mostly below about 14%; further: read at 38.3 µM for the half of the compounds with a filed dose; 0% is about no effect
SARS PLpro yeast: blocks SARS-CoV papain-like protease in a yeast assay; S. cerevisiae expressing SARS-CoV PLpro, growth rescue; Potency, µM (highest dose often 32.9 µM), inactives show at the highest dose activity, positive = growth rescue, actives largely listed as activators; hit rate 0.19% among 330,000; AID 485353; calls by dose curve; further: potency means the concentration at half of the fitted maximal effect; 0% is about no effect; nearly all actives have a fitted effect of over 55% in size
Starred values were filed as active, the others as inactive; u = inconclusive; x = not tested or not shown. Many of the other results were omitted from the sample, so hits are more common in it than they were. Unless noted, the call rests on the fitted dose curve; in most records, active means well fitted curve in the direction sought with a large enough effect; inconclusive means small, poorly fitted or top-dose-only effect, or another doubt; inactive means no such curve, though single readings can be large; an effect the other way counts as inactive or inconclusive.

SMILES | AmpC no deterg | AMA1-RON2 inh | Shiga inhibitor | AmpC detergent | CHX counter | SARS PLpro yeast
CC(C)(CO)CN1CCC(n2nccc2NC(=O)C2CCCC2)CC1 | -10% | 8% | -10 | -2% | -5 | 9%
Cc1cc(Cl)c2oc(C(=O)NCC(C)(C)N3CCOCC3)c(C)c2c1 | 8% | 9% | 37 | -10% | 18* | -9%
CCN(CC)CCN(C(=O)c1ccc2ncsc2c1)c1nc2cc3c(cc2s1)OCO3 | 1% | -5% | 125* | u | 75* | -3%
O=C(CSc1nc2ccccc2[nH]1)N1CCCCC1 | -17% | 7% | 63* | 2% | 47* | 0%
Cn1c(/N=C/c2c[nH]c3ccccc23)nc2ccccc21 | -2% | -3% | 18 | u | 2 | -4%
Cc1ccccc1N(CC(=O)NC(C)(C)C)C(=O)c1ccc(-c2ccccc2)[nH]1 | -15% | x | -8 | -4% | 4 | 0%
CCOc1ccc(C(=O)Nc2cc(-c3nc4ccccc4[nH]3)ccc2C)cc1[N+](=O)[O-] | -24% | -15% | 27 | 2% | 13 | -13%
COc1ccc(N(C)C(=O)c2cc3c(s2)-c2ccccc2OC3)cc1 | x | x | x | 5% | x | x
N/C(=N\OC(=O)c1cccc([N+](=O)[O-])c1)c1ccccn1 | -10% | 10% | 114* | 7% | 37* | 0%
CCc1nc2ccccc2n1Cc1ccc(OC)c(OC)c1 | 61% | -8% | 2 | -8% | -7 | -1%
COc1cccc(C=Nc2ccccc2C#N)c1O | -12% | 27% | -2 | 0% | -2 | -17%
COc1ccc(-c2nc3ccncc3[nH]2)cc1OC | -10% | 19% | -4 | u | 9 | -16%
O=C(C[n+]1ccccc1)Nc1nc2ccccc2s1 | -9% | 4% | 29 | -2% | 21* | 3%
CC1CCc2c(sc(NC(=O)C3c4ccccc4Oc4ccccc43)c2C(N)=O)C1 (centres undefined) | -37% | 6% | -7 | -2% | -2 | 19%
CSc1ccccc1OCc1cc(C(=O)NCCn2nc(C)cc2C)no1 | 69% | -21% | 6 | -5% | 11* | -2%
CC(C)(C)c1cc(NC(=O)Nc2ccccc2OC(F)(F)F)no1 | -18% | -2% | 13 | -1% | 5 | 6%
Cc1nc(N2CCOCC2)nc(N2CCCCC2C)c1[N+](=O)[O-] (centres undefined) | 41% | -19% | -18 | -10% | 1 | -1%
CCCC(=O)N1CCN(c2ccc(NC(=O)c3cc4ccccc4o3)cc2Cl)CC1 | 78% | 0% | 11 | u | 13 | -4%
CCN1CCN(Cc2ccc(NC(=O)Nc3ccccc3OC)cc2)CC1 | -15% | 8% | 10* | u | 35* | 0%
CCN1CCCc2cc(CN(CCN3CCOCC3)C(=S)Nc3ccc(OC)c(OC)c3)ccc21 | 41% | -10% | -19 | 7% | -3 | -1%
CCCCC(=O)N1CCN(c2nc3ccc(Br)cc3s2)CC1 | 142% | -4% | 45* | -7% | 26* | -13%
Cc1cc(C)c(/C=C(\C#N)C(N)=S)c(C)c1 | 23% | 67% | 8 | -11% | 12 | 17%
COC(=O)C1CCN(C(=O)c2cc3ccccc3oc2=O)CC1 | -17% | 5% | 48* | -5% | 33* | 3%
CC1CCN(C(=O)CCNS(=O)(=O)c2ccccc2)CC1 | -20% | 9% | 56* | -9% | 22* | 0%
N/C(=N\OC(=O)c1cc([N+](=O)[O-])ccc1Cl)c1ccccn1 | -9% | 18% | 58* | 1% | 23* | 1%
COc1ccc(NC(=O)Cc2nc3ccccc3[nH]2)cc1 | -4% | -5% | -19 | -1% | -4 | 8%
CCOC(=O)c1sc(Nc2nc3c(F)cccc3s2)cc1C | u | 2% | 72* | -3% | 38* | -11%
